Data reported in PubChem BioAssay (EPA / NIEHS).
Records with an inconclusive call do not appear. Active and inactive are the calls of the source. The calls were made as follows: active = hit-call score of the fitted dose curve at least 0.9, where 1 is the maximum; inconclusive = response in the unintended direction; inactive = score below 0.9.

Assays:
[1] = molecular target: Cellular tumor antigen p53 (Homo sapiens) (UniProt P04637); test: TOX21_p53_BLA_p2_ratio: Tox21 HCT-116 p53 Agonism Beta-lactamase Assay, Ratio, Phase 2 (AID 2283592)
In short: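 Cleaved-to-uncleaved substrate ratio (460 vs 530 nm) measured in HCT116 cells with an inducible beta-lactamase reporter linked to p53 activity. Compounds incubated 16 h at 37C before 2 h room-temperature CCF4-AM loading.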

[2] = TOX21_p53_BLA_p3_viability: Viability Assessment in the Tox21 HCT-116 p53 Agonism Beta-lactamase Assay, Phase 3 (AID 2283593);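 also: cells exposed to compound for 16 h before reading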
In short: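 HCT-116 cells (4000/well) rested 5 h at 37C, then got DMSO compounds by pin tool (217-fold dilution) for 16 h at 37C, 5% CO2. After the bla read, CellTiter-Glo was added and luminescence read at 30 min, room temperature.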

[3] = molecular target: Cellular tumor antigen p53 (Homo sapiens) (UniProt P04637); test: TOX21_p53_BLA_p3_ratio: Tox21 HCT-116 p53 Agonism Beta-lactamase Assay, Ratio, Phase 3 (AID 2283596)
In short: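 Cells were seeded at 4000/well, rested 5 h at 37C, then dosed with DMSO compound solutions (217-fold dilution) for 16 h. CCF4-AM substrate was loaded for 2 h at room temperature, and the 460/530 nm emission ratio was fitted for gain of signal versus DMSO.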

[4] = TOX21_p53_BLA_p4_viability: Viability Assessment in the Tox21 HCT-116 p53 Agonism Beta-lactamase Assay, Phase 4 (AID 2283597);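 also: hits lower the luminescence signal meaning cytotoxicity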
In short: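 Viability is taken as cellular ATP: after 16 h compound exposure of HCT116 cells and a 2 h room-temperature CCF4-AM substrate step, CellTiter-Glo reagent is added and luminescence is measured 30 min later.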

[5] = molecular target: Cellular tumor antigen p53 (Homo sapiens) (UniProt P04637); test: TOX21_p53_BLA_p4_ratio: Tox21 HCT-116 p53 Agonism Beta-lactamase Assay, Ratio, Phase 4 (AID 2283601)
In short: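 HCT116 cells carrying an inducible beta-lactamase reporter were plated at 4000 cells/well, rested 5 h, then exposed to compounds in DMSO (217-fold dilution) for 16 h at 37C. CCF4-AM substrate was loaded 2 h at room temperature; 460/530 nm emission ratio scored gain-of-signal versus DMSO.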

[6] = molecular target: Cellular tumor antigen p53 (Homo sapiens) (UniProt P04637); test: TOX21_p53_BLA_p5_ratio: Tox21 HCT-116 p53 Agonism Beta-lactamase Assay, Ratio, Phase 5 (AID 2283599)
In short: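 HCT-116 cells carrying a p53-inducible beta-lactamase reporter were seeded at 4000 cells/well and dosed after 5 h with compound in DMSO (217-fold dilution). After 16 h at 37C, CCF4-AM substrate was added for 2 h, and the 460/530 nm emission ratio was scored as gain-of-signal versus DMSO.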

[7] = TOX21_p53_BLA_p5_viability: Viability Assessment in the Tox21 HCT-116 p53 Agonism Beta-lactamase Assay, Phase 5 (AID 2283600)
In short: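 Viability is taken from cellular ATP content, measured by luciferase luminescence in the same wells after the beta-lactamase ratio read. Cells are seeded at 4000 per well and exposed to DMSO-dissolved compounds, diluted 217-fold, for 16 h.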

THRB (gene 7068) [8] = molecular target: THRB (gene 7068) (UniProt P10828); test: TOX21_TRB_BLA_Antagonist_Followup_ratio: Tox21 Thyroid Hormone Receptor beta Antagonism Beta-lactamase (BLA) Follow-Up Assay, Ratio (AID 2283958)
In short: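 Using charcoal-stripped 2% FBS medium, human TRβ-LBD/GAL4 reporter HEK293T cells received test compounds for 18 h. The endpoint is the cleaved-to-uncleaved substrate ratio (460/530 nm).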

[9] = TOX21_TRB_BLA_Antagonist_Followup_viability: Viability Assessment in the Tox21 Thyroid Hormone Receptor beta Antagonism Beta-lactamase (BLA) Follow-Up Assay (AID 2283961)
In short: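 Cytotoxicity is measured in parallel with the antagonist-mode TRβ beta-lactamase screen, using ATP-coupled luciferase luminescence. Engineered HEK293T cells are treated for 18 h with 11-point compound series in triplicate.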

THRB (gene 7068) [10] = molecular target: THRB (gene 7068) (UniProt P10828); test: TOX21_TRB_COA_Antagonist_Followup_ratio: Tox21 Thyroid Hormone Receptor beta Antagonism through Coactivator Recruitment Follow-Up Assay, Ratio (AID 2283967)
In short: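 Coactivator (SRC-2) recruitment to purified GST-TRβ ligand-binding domain is monitored by terbium-to-fluorescein energy transfer, emission ratio 520:495 nm. DMSO wells define 0% and T3 wells 100% activity.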

[11] = molecular target: Retinoic acid receptor RXR-alpha (Homo sapiens) (UniProt P19793); test: TOX21_TR_RXR_BLA_Antagonist_Followup_ratio: Tox21 Thyroid Hormone Receptor beta Retinoid X Receptor alpha (RXRa) Antagonism Beta-lactamase (BLA) Follow-Up Assay, Ratio (AID 2283972)
In short: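 Antagonist mode used GAL4 UAS-driven beta-lactamase in HEK293T cells expressing RXRa, treated for 16 h with compound concentration series. Activity was taken from the blue/green (460:530 nm) ratio of cleaved to uncleaved substrate.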

[12] = TOX21_TR_RXR_BLA_Antagonist_Followup_viability: Viability Assessment in the Tox21 Thyroid Hormone Receptor beta Retinoid X Receptor alpha (RXRa) Antagonism Beta-lactamase (BLA) Follow-Up Assay (AID 2283979)
In short: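 RXRa-UAS-bla HEK293T cells seeded 2,500/well in phenol red-free DMEM with 2% charcoal-stripped FBS, attached 5 h, then exposed to compounds at 11 concentrations in triplicate for 16 h at 37C/5% CO2. Viability read by CellTiter-Glo ATP luminescence; bidirectional fit versus DMSO.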

Sequence of Cellular tumor antigen p53 (Homo sapiens) (P04637 whole entry, looked up): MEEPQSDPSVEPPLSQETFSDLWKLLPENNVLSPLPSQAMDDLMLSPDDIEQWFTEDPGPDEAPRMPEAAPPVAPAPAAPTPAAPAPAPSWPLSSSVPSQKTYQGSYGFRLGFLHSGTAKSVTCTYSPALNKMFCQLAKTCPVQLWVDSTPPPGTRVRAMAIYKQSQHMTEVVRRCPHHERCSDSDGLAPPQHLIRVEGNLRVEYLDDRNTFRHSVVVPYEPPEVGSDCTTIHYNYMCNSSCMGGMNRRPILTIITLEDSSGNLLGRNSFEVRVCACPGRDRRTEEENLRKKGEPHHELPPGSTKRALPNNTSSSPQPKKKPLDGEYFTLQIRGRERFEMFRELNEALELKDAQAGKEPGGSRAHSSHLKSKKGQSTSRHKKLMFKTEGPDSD
Sequence of THRB (gene 7068) (P10828 whole entry, looked up, the tested form may be a part): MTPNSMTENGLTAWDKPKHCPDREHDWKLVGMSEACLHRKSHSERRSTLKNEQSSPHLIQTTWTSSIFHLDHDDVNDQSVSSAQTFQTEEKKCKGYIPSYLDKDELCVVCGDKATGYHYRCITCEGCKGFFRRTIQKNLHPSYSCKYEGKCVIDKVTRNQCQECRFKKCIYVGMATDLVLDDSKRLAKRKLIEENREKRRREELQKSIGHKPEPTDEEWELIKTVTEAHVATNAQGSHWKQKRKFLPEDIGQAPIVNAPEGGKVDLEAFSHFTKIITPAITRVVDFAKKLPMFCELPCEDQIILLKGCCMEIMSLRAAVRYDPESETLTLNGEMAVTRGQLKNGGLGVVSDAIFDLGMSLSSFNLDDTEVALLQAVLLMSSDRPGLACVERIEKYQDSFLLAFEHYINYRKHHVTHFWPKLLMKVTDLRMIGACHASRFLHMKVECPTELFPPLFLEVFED
Sequence of Retinoic acid receptor RXR-alpha (Homo sapiens) (P19793 whole entry, looked up, the tested form may be a part): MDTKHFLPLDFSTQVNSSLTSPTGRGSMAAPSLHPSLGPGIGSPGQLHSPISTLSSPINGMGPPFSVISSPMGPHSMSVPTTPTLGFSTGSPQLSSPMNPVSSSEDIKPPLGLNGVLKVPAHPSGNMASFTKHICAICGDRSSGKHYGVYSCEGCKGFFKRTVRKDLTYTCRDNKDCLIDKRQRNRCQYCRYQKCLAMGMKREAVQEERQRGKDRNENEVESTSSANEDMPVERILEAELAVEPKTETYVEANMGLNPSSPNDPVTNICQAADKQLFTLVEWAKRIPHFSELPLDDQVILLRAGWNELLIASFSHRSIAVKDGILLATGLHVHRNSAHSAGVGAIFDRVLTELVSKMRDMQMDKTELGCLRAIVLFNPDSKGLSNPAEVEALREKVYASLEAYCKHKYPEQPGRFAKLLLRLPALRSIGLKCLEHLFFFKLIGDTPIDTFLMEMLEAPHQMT

In the case of CC(CCc1ccc(O)cc1)NCCc1ccc(O)c(O)c1 (stereo unspecified), the outcome [1] is reported as “inactive”, the outcome [2] is reported as “inactive” and the outcome [3] is reported as “inactive”. For the same compound, the outcome [4] was “inactive” and the AC50 [5] was 43.6 µM (active).
For CCn1nc(C(=O)O)c(=O)c2cc3c(cc21)OCO3, the outcome [1] was “inactive”, the outcome [2] was “inactive” and the outcome [3] was “inactive”. For the same compound, the outcome [6] was “inactive”, the outcome [7] was “inactive” and the outcome [5] was “inactive”.
In the case of CC(C)CC(C)(N)C#N (stereo unspecified), the outcome [1] is reported as “inactive”, the outcome [2] is reported as “inactive” and the outcome [3] is reported as “inactive”. For the same compound, the outcome [6] was “inactive”, the outcome [7] was “inactive” and the outcome [5] was “inactive”.
With CC[N+](CC)(CC)CCOc1ccc(/C=C/c2ccccc2)cc1 the outcome [1] was “inactive”, the outcome [2] was “inactive” and the outcome [3] was “inactive”. For the same compound, the outcome [6] was “inactive”, the outcome [7] was “inactive” and the outcome [5] was “inactive”.
With CO/N=C(\C(=O)N[C@@H]1C(=O)N2C(C(=O)O)=C(CSc3cnns3)CS[C@H]12)c1csc(N)n1 the outcome [1] was “inactive”, the outcome [2] was “inactive” and the outcome [3] was “inactive”. For the same compound, the outcome [6] was “inactive” and the outcome [5] was “inactive”.
For CCCOc1ccc2nc(NC(=O)OC)sc2c1, the AC50 [1] was 0.653 µM (active), the outcome [2] was “inactive” and the AC50 [3] was 3.42 µM (active). The AC50 [6] was 2.75 µM (active), the outcome [7] was “inactive” and the AC50 [5] was 1.66 µM (active). For the same compound, the outcome (THRB (gene 7068) [8]) was “inactive”, the outcome [9] was “inactive” and the outcome (THRB (gene 7068) [10]) was “inactive”. For the same compound, the outcome [11] was “inactive” and the outcome [12] was “inactive”.
For Cc1cc(C(C)(C)C)cc(C)c1CC1=NCCN1, the outcome [1] was “inactive”, the outcome [2] was “inactive” and the outcome [3] was “inactive”. For the same compound, the outcome [6] was “inactive”, the outcome [7] was “inactive” and the outcome [5] was “inactive”.
In the case of Nc1ncnc2c1ncn2[C@@H]1O[C@H](COP(=O)(O)OP(=O)(O)OP(=O)(O)O)[C@@H](O)[C@H]1O, the outcome [1] is reported as “inactive”, the outcome [2] is reported as “inactive” and the outcome [3] is reported as “inactive”. The outcome [6] was “inactive”, the outcome [7] was “inactive” and the outcome [5] was “inactive”.
With CCCCCCCC(=O)Oc1c(Br)cc(C#N)cc1Br the AC50 [1] was 67.3 µM (active), the outcome [2] was “inactive” and the outcome [3] was “inactive”. The outcome [6] was “inactive” and the outcome [5] was “inactive”.
With C#C[C@]1(OC(C)=O)CC[C@H]2[C@@H]3CCC4=CC(=O)CC[C@@H]4[C@H]3CC[C@@]21C the outcome [1] was “inactive”, the outcome [2] was “inactive” and the outcome [3] was “inactive”. For the same compound, the outcome [6] was “inactive” and the outcome [5] was “inactive”.
For CC(C)=O, the outcome [1] was “inactive”, the outcome [2] was “inactive” and the outcome [3] was “inactive”. The outcome [6] was “inactive”, the outcome [7] was “inactive” and the outcome [5] was “inactive”.
With CCc1cc(S(=O)(=O)O)c2cc(C(C)C)cccc1-2 the outcome [1] was “inactive”, the outcome [2] was “inactive” and the outcome [3] was “inactive”. For the same compound, the outcome [6] was “inactive”, the outcome [7] was “inactive” and the outcome [5] was “inactive”.
With CC(C)NCC(O)COc1cccc2[nH]ccc12 (stereo unspecified) the outcome [1] was “inactive”, the outcome [2] was “inactive” and the outcome [3] was “inactive”. The outcome [6] was “inactive” and the outcome [5] was “inactive”.
For CC(=O)N(CC(O)CN(C(C)=O)c1c(I)c(C(=O)NCC(O)CO)c(I)c(C(=O)NCC(O)CO)c1I)c1c(I)c(C(=O)NCC(O)CO)c(I)c(C(=O)NCC(O)CO)c1I (stereo unspecified), the outcome [1] was “inactive”, the outcome [2] was “inactive” and the outcome [3] was “inactive”. The outcome [6] was “inactive” and the outcome [5] was “inactive”.
With CCCCC(C)(O)C/C=C/[C@H]1[C@H](O)CC(=O)[C@@H]1CCCCCCC(=O)OC (stereo partly specified) the outcome [1] was “inactive”, the outcome [2] was “inactive” and the outcome [3] was “inactive”. The outcome [6] was “inactive” and the outcome [5] was “inactive”.
For O=C(O)C(=O)Cc1c[nH]c2ccccc12, the outcome [1] was “inactive”, the outcome [2] was “inactive” and the outcome [3] was “inactive”. For the same compound, the outcome [6] was “inactive”, the outcome [7] was “inactive” and the outcome [5] was “inactive”.
In the case of Cc1cc2cc3c(C)cc(=O)oc3c(C)c2o1, the outcome [1] is reported as “inactive”, the outcome [2] is reported as “inactive” and the outcome [3] is reported as “inactive”. For the same compound, the outcome [6] was “inactive” and the outcome [5] was “inactive”.
For CN(CCCN1c2ccccc2CCc2ccccc21)CC(=O)c1ccc(Cl)cc1, the outcome [1] was “inactive”, the outcome [2] was “inactive” and the outcome [3] was “inactive”. For the same compound, the outcome [6] was “inactive” and the outcome [5] was “inactive”.
For c1ccc2sc(SSc3nc4ccccc4s3)nc2c1, the outcome [1] was “inactive”, the outcome [2] was “inactive” and the outcome [3] was “inactive”. The outcome [6] was “inactive”, the outcome [7] was “inactive” and the outcome [5] was “inactive”.
For CCCCCCCCCCCCCCCCCCO, the outcome [1] was “inactive”, the outcome [2] was “inactive” and the outcome [3] was “inactive”. The outcome [6] was “inactive” and the outcome [5] was “inactive”.
In the case of Nc1ncnc2c1ncn2[C@@H]1O[C@H](CO)[C@@H](O)[C@H]1O, the outcome [1] is reported as “inactive”, the outcome [2] is reported as “inactive” and the outcome [3] is reported as “inactive”. The outcome [6] was “inactive”, the outcome [7] was “inactive” and the outcome [5] was “inactive”.
